Screening data deposited in PubChem BioAssay by several laboratories.
S1P2 agonist: S1P2 receptor agonists, primary screen, cell-based | actives 0.46% (n = 97,000) | S1P2-expressing cell line, agonist reporter read-out | AID 729, 2007 | activation, % at 4.5 µM; in the data active = activation above about 16%;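 also: 0% = vehicle low control and 100% = maximal reference agonist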
S1P2 antag: human S1P2 receptor antagonists, primary screen, cell-based | cell-based S1P2 antagonist assay, inhibition at 5 uM | inhibition, % at 5 µM | actives 0.21% (n = 97,000); in the data active = inhibition above about 45%;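 also: CRE beta-lactamase reporter cells expressing human S1P2 stimulated with S1P; 0% = agonist at EC80 alone and 100% = agonist plus reference antagonist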
GALR2 ag: GALR2 receptor agonists, primary screen, cell-based; GALR2-expressing cells, agonist activation read-out; activation, % (concentration not given with the values); actives 0.48% (n = 140,000); AID 803, 2007; in the data active = activation above about 5%, passing the limit was not always enough;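 also: 0% = vehicle buffer wells and 100% = reference agonist at full effect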
Target sequence (O43603 whole entry, looked up): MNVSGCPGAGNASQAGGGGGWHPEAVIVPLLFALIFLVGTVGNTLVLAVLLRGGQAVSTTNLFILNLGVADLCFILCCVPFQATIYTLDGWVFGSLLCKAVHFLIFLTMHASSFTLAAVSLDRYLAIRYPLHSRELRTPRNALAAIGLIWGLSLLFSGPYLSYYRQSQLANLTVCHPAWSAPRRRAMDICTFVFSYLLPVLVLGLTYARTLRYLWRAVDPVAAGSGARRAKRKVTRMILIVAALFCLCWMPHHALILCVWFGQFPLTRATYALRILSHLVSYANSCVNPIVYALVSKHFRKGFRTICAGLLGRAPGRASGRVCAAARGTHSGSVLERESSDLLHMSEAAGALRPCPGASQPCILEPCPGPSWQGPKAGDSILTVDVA
GALR2 blocker: GALR2 antagonists in receptor-expressing cells, primary screen; Galanin receptor type 2 (Homo sapiens), O43603; antagonist mode; inhibition, % at 4 µM; actives 0.39% (n = 140,000); AID 828, 2007; in the data active = inhibition above about 27%;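 also: cells stimulated with galanin 1-16 at roughly its EC80; 0% = agonist challenge control and 100% = basal control without agonist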
PostGolgi yeast: phenotypic screen on post-Golgi transport, primary screen | post-Golgi transport phenotypic cell assay | inhibition, % at 10 µM | actives 0.9% (n = 98,000);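 also: yeast cells grown in 1536-well plates; yeast grown about 18 h at 30C before absorbance read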
PostGolgi ctrl: growth inhibition of yeast control strain, primary screen, counter-screen for post-Golgi transport modulator project; efflux-deficient yeast background strain, growth absorbance A615, 16 h; inhibition, % at 10 µM; actives 5% (n = 98,000)
Starred values were filed as active, the others as inactive. The full list was thinned out, with hits kept by preference. Rule as the data show it, unless noted: active = inhibition above about 30%; inactive = the rest.

Cc1ccc(-n2c(SCC(=O)Nc3cc(C)on3)nc3c([nH]c4ccccc43)c2=O)cc1 was read as S1P2 agonist 18*, S1P2 antag -9, GALR2 ag 2, GALR2 blocker 3, PostGolgi yeast -10 and PostGolgi ctrl -1.
Screening CCn1cnc2c1c(=O)n(Cc1csc(-c3ccccc3)n1)c(=O)n2Cc1ccccc1 returned S1P2 agonist -7, S1P2 antag -23, GALR2 ag -3, GALR2 blocker -4, PostGolgi yeast -2 and PostGolgi ctrl 48*.
For CCNc1nc(N2CCOCC2)nc(N(c2ccccc2)c2ccccc2)n1 the results were S1P2 agonist -6, S1P2 antag -13, GALR2 ag -2, GALR2 blocker -8, PostGolgi yeast -5 and PostGolgi ctrl 9.
Screening O=S(=O)(c1ccc(Oc2ccc(S(=O)(=O)N3CCOCC3)cc2)cc1)N1CCOCC1 returned GALR2 ag -1, GALR2 blocker -4, PostGolgi yeast 11 and PostGolgi ctrl 0.
For CCOC(=O)C1=C(N)N2C(=O)C(C)SC2=C(C(=O)OC)C1c1ccccc1OC (configuration not stated) the results were S1P2 agonist -5, S1P2 antag -8, GALR2 ag -3, GALR2 blocker 8, PostGolgi yeast 110* and PostGolgi ctrl 75*.
For O=C(COc1ccccc1-c1ccccc1)N/N=C/c1ccc2ccccc2c1 the results were GALR2 ag 6.8* and GALR2 blocker 12.
COc1cc(/C=N/NC(=O)CN(Cc2ccco2)S(=O)(=O)c2ccccc2)ccc1O was read as GALR2 ag 0 and GALR2 blocker -8.
For Cc1ccccc1Cn1nc(C)c(NC(=O)c2noc3c2CCc2ccccc2-3)c1C the results were S1P2 agonist -6, S1P2 antag 11, GALR2 ag -1, GALR2 blocker 6, PostGolgi yeast 25 and PostGolgi ctrl 38*.
Cc1cccc(-n2ncc3c(N4CC(C)CC(C)C4)ncnc32)c1 (configuration not stated) was read as S1P2 agonist 0, S1P2 antag 0, GALR2 ag -2, GALR2 blocker 4, PostGolgi yeast 3 and PostGolgi ctrl 33*.
`Cc1ccc(-c2ccc(/C=N/n3cnnc3)o2)cc1Cl` gave S1P2 agonist -2, S1P2 antag -3, GALR2 ag -4, GALR2 blocker -4, PostGolgi yeast 80* and PostGolgi ctrl 60*.
O=C(CCC(=O)OCC(=O)c1ccc(Br)cc1)NC1CCCCC1 was read as S1P2 agonist 0, S1P2 antag -3, GALR2 ag 0, GALR2 blocker -10, PostGolgi yeast -4 and PostGolgi ctrl 37*.
Screening O=S(=O)(Nc1ccc2c3c(cccc13)CC2)c1ccc(F)cc1 returned S1P2 agonist -5, S1P2 antag -2, GALR2 ag -1, GALR2 blocker -12, PostGolgi yeast -9 and PostGolgi ctrl 40*.
`CCCNC(=O)CN(CCc1ccccc1)S(C)(=O)=O` gave S1P2 agonist -1, S1P2 antag 2, GALR2 ag -1, GALR2 blocker 0, PostGolgi yeast 7 and PostGolgi ctrl -3.
COC(=O)COc1ccc(/C=N/NC(=O)c2ccc(N(Cc3ccccc3)S(C)(=O)=O)cc2)cc1 was read as GALR2 ag -1 and GALR2 blocker 2.
For CC1(CC(=O)N/N=C/c2ccc(OCc3ccc(Cl)cc3Cl)cc2)OCCCO1 the results were S1P2 agonist -1, S1P2 antag -16, GALR2 ag -2, GALR2 blocker -6, PostGolgi yeast 1 and PostGolgi ctrl 42*.
`COc1ccc(C(=O)OC(C)C(=O)Nc2cc(C(F)(F)F)ccc2Cl)c(OC)c1OC` (configuration not stated) gave GALR2 ag 0 and GALR2 blocker 6.
`CC(=O)N1c2c(ccc3ccccc23)C(C)CC12CCCCC2` (configuration not stated) gave S1P2 agonist -6, S1P2 antag -3, GALR2 ag -2, GALR2 blocker 10, PostGolgi yeast 8 and PostGolgi ctrl 38*.
Screening COCCCn1c(=NC(=O)c2ccncc2)c(C#N)cc2c(=O)n3cccc(C)c3nc21 returned GALR2 ag 5.6*, GALR2 blocker -13, PostGolgi yeast 10 and PostGolgi ctrl 0.
CN(C)CCSc1nnc2[nH]c3ccccc3c2n1 was read as GALR2 ag -1 and GALR2 blocker -6.
`N#Cc1ccc(-c2ccc(OCC(=O)NCC(=O)Nc3ccc(F)c(F)c3F)cc2)cc1` gave GALR2 ag 2 and GALR2 blocker 11.
Screening N#CCSc1nc2ccccc2c(=O)n1CCC(=O)NC1CCCCC1 returned S1P2 agonist -11, S1P2 antag 12, GALR2 ag -1, GALR2 blocker -7, PostGolgi yeast -6 and PostGolgi ctrl 35*.
For CCN1C(=O)C2(C(C#N)=C(N)Oc3n[nH]c(-c4ccc(Cl)cc4)c32)c2ccccc21 (configuration not stated) the results were S1P2 agonist -2, S1P2 antag -5, GALR2 ag 0, GALR2 blocker 1, PostGolgi yeast -1 and PostGolgi ctrl 7.
For O=C1OCC(CO)(CO)N=C1NNc1ccc(Cl)c(Cl)c1 the results were S1P2 agonist -4, S1P2 antag 0, GALR2 ag -2, GALR2 blocker 24, PostGolgi yeast 92* and PostGolgi ctrl 19.
CC(C)(C)C(=O)N1CCN(c2ccc([N+](=O)[O-])c(-n3nc(-c4ccccc4)c4ccccc4c3=O)c2)CC1 was read as GALR2 ag -1 and GALR2 blocker 5.
COc1ccc(-n2nc(C(=O)Nc3ccc4c(c3)OCO4)c3ccccc3c2=O)c(OC)c1 was read as GALR2 ag -2, GALR2 blocker 5, PostGolgi yeast 3 and PostGolgi ctrl -2.
For CS(=O)(=O)c1nc(-c2ccc(Br)cc2)cc(-c2ccccc2)c1C#N the results were S1P2 agonist 19*, S1P2 antag 2, GALR2 ag -3, GALR2 blocker 0, PostGolgi yeast 10 and PostGolgi ctrl 74*.
`COc1cc(NC2c3ccccc3C(=O)N2c2ccc(C)cn2)cc(OC)c1OC` (configuration not stated) gave S1P2 agonist -2, S1P2 antag 9, GALR2 ag 0, GALR2 blocker 4, PostGolgi yeast 1 and PostGolgi ctrl 9.
Screening CC(C)C1N=C2c3ccccc3N=C(SCC(=O)NCCc3ccc(S(N)(=O)=O)cc3)N2C1=O (configuration not stated) returned GALR2 ag -2, GALR2 blocker 17, PostGolgi yeast 4 and PostGolgi ctrl 3.
Screening COc1cccc(N2CC(C(=O)Nc3nnc(SCc4cccnc4)s3)CC2=O)c1 (configuration not stated) returned GALR2 ag -1 and GALR2 blocker -7.
